Data reported in PubChem BioAssay (NCATS).
“And” between values parts separate entries of the source, which are not always exact repeats. Equal entries are not always repeated. Results filed as inconclusive are left out. Unmarked numbers belong to inactive results. The source made the active and inactive calls. The call rests on the fitted dose curve; in most records, active means well fitted cell-killing curve with a large enough effect; inconclusive means small, poorly fitted or top-dose-only effect, or effect the other way; inactive means no such curve, though single readings can be large or run the other way.

Assay: Viability qHTS for spleen associated tyrosine kinase inhibitor (SYKi) naive MV4-11 cells (AID 1963823); further: nearly all actives have a fitted effect of over 40% in size
Conditions: MV4-11 AML viability, CellTiter-Glo luminescence, 72 h; series mostly up to 45 µM
Summary of the method: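 CellTiter-Glo luminescence, 10 min room-temperature incubation, gave viability. Cells: naive MV4-11 (500/well), treated 72 hr at 37 C, 5% CO2.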
Potency means the concentration at half of the fitted maximal effect.

| SMILES | Potency | viability (% of control) |
| --- | --- | --- |
| CC(O)C(O)/C=C/C=C/C(=O)O[C@@H]1C=C2COC(=O)[C@]2(O)[C@@]2(C)CCCC(C)(C)C12 (some centres undefined) | inactive | – |
| Nc1ccc(-c2cccc3c(=O)cc(N4CCOCC4)oc23)cc1 | 9.2 µM (active) | – |
| COCCOC(=O)C1=C(C)NC2=C(C(=O)CC(c3ccccc3OC)C2)C1c1cccc(O)c1 (centres undefined) | 2.95 µM (active) and 4.11 µM (active) | – |
| COc1ccc(/C=C\C(=O)O)c(O[C@@H]2O[C@H](CO)[C@@H](O)[C@H](O)[C@H]2O)c1 | inactive | – |
| CCNC(=O)c1noc(-c2cc(Cl)c(O)cc2O)c1-c1ccc(OC)cc1 | 0.0326 µM (active) | – |
| CCn1c(=O)c(-c2ccc(-c3cncc(C)n3)cc2Cl)cc2cnc(NCCC3CCN(C)CC3)nc21 | 1.18 µM (active) | – |
| COc1cc(NC(=O)c2cc(C3CC3)on2)c(OC)cc1Cl | inactive | – |
| Cn1ccnc1CCOC(c1cc2nccc(C(=O)O)c2[nH]1)c1ccccc1Cl (centres undefined) | inactive | – |
| Cc1cncc2cccc(S(=O)(=O)N3CCCNC[C@@H]3C)c12 | 3.66 µM (active) | – |
| C=C(NC(=O)C(=C)NC(=O)c1csc(C2=NC3c4csc(n4)C4NC(=O)c5csc(n5)C(C(C)(O)C(C)O)NC(=O)C5CSC(=N5)/C(=C/C)NC(=O)C(C(C)O)NC(=O)c5csc(n5)C3(CC2)NC(=O)C(C)NC(=O)C(=C)NC(=O)C(C)NC(=O)C(C(C)CC)NC2C=Cc3c(C(C)O)cc(nc3C2O)C(=O)OC4C)n1)C(N)=O (centres undefined) | 1.3 µM (active) | – |
| CC(C)(O[C@@H]1O[C@H](CO)[C@@H](O)[C@H](O)[C@H]1O)C(OC(=O)/C=C\c1ccc(O)cc1)C(=O)OCc1ccc(O[C@@H]2O[C@H](CO)[C@@H](O)[C@H](O)[C@H]2O)cc1 (some centres undefined) | inactive | – |
| COc1cc(O)cc(OC2OC(CO)C(O)C(O)C2O)c1 (centres undefined) | inactive | – |
| CCOC(=O)C1=Cc2ccc(C(F)(F)C(F)(F)F)cc2N=C(N)C1 | 20.6 µM (active) | – |
| C=C[C@H]1[C@H](O[C@@H]2O[C@H](CO)[C@@H](O)[C@H](O)[C@H]2O)OC=C(C(=O)OC)[C@H]1CCOC(=O)c1cc(O)c(O)c(O)c1 | inactive | – |
| NC(=O)CCCSc1nc(N)nc(-c2c(Cl)cc3c4c(cccc24)COC3)n1 | 0.0651 µM (active) | – |
| C=C1CCC2C(OC(=O)C2(O)COC(C)=O)C2C(=C)C(O)CC12 (centres undefined) | inactive | – |
| C=C1C(=O)O[C@H](CCC)[C@H]1C(=O)O | inactive | – |

| SMILES | Potency | viability (% of control) |
| --- | --- | --- |
| CNC(=O)[C@H]1O[C@@H](n2cnc3c(NCc4ccc(N)c(I)c4)ncnc32)[C@H](O)[C@@H]1O | – | 77.1% [at 9.25 µM] |
| CCN(CC)CCN(Cc1ccc(-c2ccc(C(F)(F)F)cc2)cc1)C(=O)Cn1c(SCc2ccc(F)cc2)nc(=O)c2c1CCC2 | 2.91 µM (active) | – |
| Nc1ccc(S(=O)(=O)c2ccc(N)cc2)cc1 | inactive | – |
| CNC(=O)c1ccccc1Nc1nc(Nc2ccc3c(c2OC)CCCC(N2CCN(CCO)CC2)C3)ncc1Cl (centres undefined) | 0.366 µM (active) | – |
| COC(=O)C1=COC(OC2OC(CO)C(O)C(O)C2O)C2C1CC(OC(=O)C(O)CC(=O)O)C2C (centres undefined) | inactive | – |
| CC(O)(C#Cc1ccc2c(c1)N(c1nc(N)ncc1Cl)CC2)c1nccs1 (centres undefined) | 13 µM (active) | – |
| C=C1C(=O)O[C@H]2[C@H]1[C@@H](OC(=O)/C(C)=C\C)C[C@]1(C)O[C@@H]1[C@H]1O[C@H]1C(=C)[C@H]2O | 8.05 µM (active) | – |
| CN(C)c1ccc(Nc2nc(N)n(C(=O)c3c(F)cccc3F)n2)cc1 | 3.66 µM (active) | – |
| OCC(CO[C@@H]1O[C@H](CO)[C@@H](O)[C@H](O)[C@H]1O)c1ccc2c(c1)OCO2 (some centres undefined) | inactive | – |
| Clc1ccc(Nc2nc3ccccc3c3nc(C4CCCCC4)[nH]c23)cc1Cl | 18.4 µM (active) | – |
| CC(NC(=O)c1ccccc1N)C(=O)O (centres undefined) | inactive | – |
| CCN1/C(=C/C(C)=O)Sc2ccc(OC(C)=O)cc21 | 7.31 µM (active) | – |
| CCOC(=O)c1cc(C#N)c(N2CCC(C(=O)NS(=O)(=O)Cc3ccccc3)CC2)nc1C | inactive | – |
| C=C1C(=O)OC2C(OC(=O)C=C(C)C)C(C)=C3C(=O)C=C(C)C3C(O)C12 (centres undefined) | 2.02 µM (active) | – |
| CNC(=O)c1cc(Oc2ccc(NC(=O)c3cccc(C(F)(F)F)c3)cc2)ccn1 | 11.6 µM (active) | – |
| C=CCc1ccc(O[C@@H]2O[C@H](CO[C@@H]3O[C@H](CO)[C@@H](O)[C@H](O)[C@H]3O)[C@@H](O)[C@H](O)[C@H]2O)c(O)c1 | inactive | – |
| CCC(=O)N1CCN(c2ccc(-n3c(=O)ccc4cnc5ccc(-c6cnc7ccccc7c6)cc5c43)cc2C(F)(F)F)CC1 | 42.2 nM (active) and 36.2 nM (active) | – |
